Sampled rows, rich in hits. Any-hit rate of the full collection: about 5.4%.
Sm TGR inh – inhibitors of Schistosoma mansoni thioredoxin glutathione reductase. purified TGR, DTNB reduction, TNB absorbance 405 nm. Potency, µM (doses to about 114 µM), most hits filed as inhibitors. 360,000 tested, 3% active. AID 485364; active = well fitted inhibition curve with a large enough effect; inconclusive = small, poorly fitted or top-dose-only effect; inactive = no such curve, though single readings can be large or run the other way; note: nearly all actives have a fitted effect of over 60% in size
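Kinetic colorimetric format: TGR-catalysed, NADPH-driven DTNB reduction monitored via TNB absorbance. Enzyme dispensed at 20 nM; compound exposure 15 min at room temperature before reaction start.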
Vaccinia Venus – inhibitors of vaccinia virus (Venus reporter); Vaccinia virus Venus reporter expression, fluorescence; Potency, µM (doses to about 36.5 µM), most hits filed as inhibitors; AID 720580; 330,000 tested, 0.46% active; calls by dose curve; tested in A549 cells; note: nearly all actives have a fitted effect of over 30% in size
FMDV inh – antivirals against foot and mouth disease virus | FMDV antiviral cell-based qHTS | Potency, µM (top dose mostly 57.9 µM), hits mostly inhibitors | 410,000 tested, 1.2% active; calls by dose curve; tested in HEK293T cells; note: read-out not given here; nearly all actives have a fitted effect of over 45% in size
Lassa entry inh – blocks Lassa virus binding to or entry into cells | Lassa virus pseudotype entry inhibition, cell reporter | Potency, µM (series often up to 37.9 µM), actives largely listed as inhibitors | 300,000 tested, 1.2% active; calls by dose curve; tested in HEK293 cells; note: nearly all actives have a fitted effect of over 50% in size
Marburg entry inh – blocks Marburg virus binding to or entry into cells; Potency, µM (titrated, usually from 37.8 µM), usual class: inhibitors; 300,000 tested, 1.8% active; Marburg virus pseudotyped entry inhibition, cell reporter; calls by dose curve; tested in HEK293 cells
Vaccinia mCherry – vaccinia inhibition (mCherry reporter); AID 720579; 310,000 tested, 0.63% active; Vaccinia virus mCherry reporter infection, fluorescence; Potency, µM (doses to about 36.5 µM), usual class: inhibitors; calls by dose curve; tested in A549 cells; note: nearly all actives have a fitted effect of over 35% in size
Each line names hits and unclear results; the compound was inactive in the other large screens; ! = not confirmed by another sample.

O=C(CN1C(=O)/C(=C/c2ccco2)SC1=S)Nc1ccc(C(=O)O)c(O)c1	Sm TGR inh 14.1µM (no result: Vaccinia Venus, Lassa entry inh, Marburg entry inh, Vaccinia mCherry)
C[C@@H](c1ccccc1)N1C(=O)[C@@H]2[C@H]3[C@H](O)[C@H](O)CC(=NOC[C@@H](O)COCc4ccco4)[C@H]3CC[C@H]2C1=O	none (no result: Sm TGR inh, Vaccinia Venus, FMDV inh, Lassa entry inh, Vaccinia mCherry)
CCN1CCN(c2ccc([N+](=O)[O-])c(Sc3nc4ccccc4[nH]3)c2)CC1	Marburg entry inh inconclusive
COc1ccc(C2/C=C\CN(S(=O)(=O)/C=C/c3ccccc3)[C@H](Cc3ccccc3)C(=O)N2Cc2ccc(F)cc2)cc1 (stereo partly drawn)	Sm TGR inh 22µM (no result: Lassa entry inh, Marburg entry inh)
C/C(CC(C)(C)C1CCCCC1)=N\NC(N)=S	Vaccinia Venus 17.8µM, Lassa entry inh 16.4µM, Marburg entry inh inconclusive, Vaccinia mCherry 11.2µM (no result: FMDV inh)
CCC(C)c1ccc(NC(=O)c2[nH]c(C)c(C(C)=O)c2C)cc1 (stereo not drawn)	Marburg entry inh inconclusive
COc1ccc2oc(C(=O)NCCc3ccccc3)c(C)c2c1	Lassa entry inh 0.89µM, Marburg entry inh inconclusive
COc1ccc(CCNc2nc(SCc3ccccc3Cl)nc3ccccc23)cc1OC	none (no result: Marburg entry inh)
CSCC[C@H](NC(=O)OC(C)(C)C)C(=O)N/N=C/c1cccc2nccnc12	FMDV inh inconclusive
Cc1cccc(C)c1OCC(=O)N1CCC(c2nc3ccccc3o2)CC1	none
Cc1ccc(-c2nnc(SCc3ccccc3F)o2)cc1	Lassa entry inh inconclusive, Marburg entry inh 16.4µM (no result: Vaccinia Venus, Vaccinia mCherry)
Cc1cc(O)c(C(c2ccccc2)N2CCN(C)CC2)c(=O)n1Cc1ccco1 (stereo not drawn)	Sm TGR inh 5.6µM (no result: Marburg entry inh)
CCN1C(=O)CC(C(C)C)N(C2CCCC2)c2nc(Nc3ccc(C(=O)NC4CCN(C)CC4)cc3OC)ncc21 (stereo not drawn)	Vaccinia Venus 10µM, FMDV inh inconclusive, Vaccinia mCherry inconclusive (no result: Sm TGR inh, Lassa entry inh, Marburg entry inh)
CC(C)c1cc(C(=O)NC(C)c2ccccc2)no1 (stereo not drawn)	none
O=C(Cc1ccccc1)Nc1ccc(NC(=O)c2ccccc2)nc1	Marburg entry inh inconclusive
O=C(/C=C/c1cccc([N+](=O)[O-])c1)NC(=S)Nc1ccccc1C(=O)O	Sm TGR inh 18µM (no result: Vaccinia Venus, FMDV inh, Lassa entry inh, Marburg entry inh, Vaccinia mCherry)
COc1ccc(OC)c(C2C(C(=O)Nc3ccc(C)cc3)=C(C)Nc3nnnn32)c1 (stereo not drawn)	none (no result: Marburg entry inh)
CCOc1ccc(CCNC(=O)c2sc3ncccc3c2-n2cccc2)cc1OCC	FMDV inh inconclusive, Lassa entry inh inconclusive (no result: Marburg entry inh)
Cc1cccc(/C=C(\C#N)C(=O)Nc2ccccn2)c1	none
O=C(Nc1ccc(Cl)cc1)Nc1ccccc1C(=O)O	Lassa entry inh inconclusive, Marburg entry inh inconclusive
CC(=O)Nc1ccc(NC(=O)CSc2ccc(-c3cccs3)nn2)cc1	Marburg entry inh inconclusive
COCc1cc(=O)n2[nH]c(-c3ccsc3-n3c(C)ccc3C)cc2n1	Sm TGR inh inconclusive
Nc1nonc1-c1nc2ccccc2n1CC(=O)N/N=C/c1ccc(-c2ccccc2C(=O)O)o1	Sm TGR inh 40µM, Marburg entry inh inconclusive
Cc1cccc(NC(=O)C2CCN(S(=O)(=O)c3cccc4nsnc34)CC2)n1	FMDV inh inconclusive, Lassa entry inh inconclusive
OCC1(Cc2ccccc2)CCCN(Cc2ccc(-c3ccco3)cc2)C1 (stereo not drawn)	Sm TGR inh 35µM, Marburg entry inh inconclusive
Cc1cccn2c(CNC3CCCc4ccccc43)c(C(=O)N3CCCCC3)nc12 (stereo not drawn)	Lassa entry inh inconclusive, Marburg entry inh 10µM (no result: Sm TGR inh)
Cc1cccc(C)c1N(CC(=O)NCc1ccco1)C(=O)CNS(=O)(=O)c1ccc(F)cc1	Marburg entry inh 8.91µM
C/C=C/c1ccc(OCC(=O)Nc2cc(OC)c(OC)c(OC)c2)c(OC)c1	FMDV inh inconclusive, Lassa entry inh 10µM, Marburg entry inh inconclusive
COc1cc(NC(=O)CCn2c(-c3ccccc3)cc(C(C)=O)c2C)cc(OC)c1	none (no result: Marburg entry inh)
O=C1NC(=O)C(=Cc2ccc(N3CCOCC3)o2)C(=O)N1	Sm TGR inh inconclusive
Nc1c(C(=O)Nc2ccc(F)cc2)sc2nc(-c3ccco3)ccc12	Sm TGR inh inconclusive, Lassa entry inh inconclusive, Marburg entry inh inconclusive
Cc1occc1-c1nnc(SCC(=O)Nc2ccc3c(c2)OCO3)n1CC1CCCO1 (stereo not drawn)	none
Cc1ccccc1-c1cc2nc(C)c(Cl)c(=O)n2[nH]1	Lassa entry inh inconclusive, Marburg entry inh 12.6µM (no result: Sm TGR inh)
COc1ccc2c(c1)C(C1=C(O)CC(C)(C)CC1=O)C1=C(CC(C)(C)CC1=O)O2 (stereo not drawn)	none (no result: Vaccinia Venus, Vaccinia mCherry)
CC(=O)n1cc(Nc2ccc([N+](=O)[O-])cc2)c2ccccc21	none (no result: Vaccinia Venus, Vaccinia mCherry)
CC(=O)OCCNc1cc(Sc2nc3ccccc3[nH]2)c2nonc2c1[N+](=O)[O-]	Sm TGR inh 0.32µM, Vaccinia Venus 112µM, FMDV inh 35µM, Vaccinia mCherry inconclusive
O=C(COC(=O)C(c1ccccc1)c1ccccc1)NCc1ccco1	Sm TGR inh 40µM (no result: Vaccinia Venus, Lassa entry inh, Marburg entry inh, Vaccinia mCherry)
Cc1cc(C)cc(N(C(=O)CNS(=O)(=O)c2ccccc2)C(C(=O)NCc2ccccc2)c2ccc(C)o2)c1 (stereo not drawn)	Lassa entry inh 12µM, Marburg entry inh inconclusive
Nc1ccn(C2OC(CO)C(O)C2O)c(=O)n1 (stereo not drawn)	Vaccinia mCherry 0.089µM! (no result: Sm TGR inh, Lassa entry inh, Marburg entry inh)
CCOC(=O)c1ccc(NC(=O)c2ccc(OC(C)C)c(OC)c2)cc1	FMDV inh 40µM, Marburg entry inh inconclusive
COc1ccc(N(C(=O)c2snc(C(N)=O)c2N)C(C(=O)NCc2ccccc2)c2ccc(O)cc2)cc1 (stereo not drawn)	Lassa entry inh 0.73µM
CC(=O)c1ccc(N/N=C2/CCCNC2=O)cc1	Marburg entry inh inconclusive
Cc1cc(C)c2nc(N3CCCN(C(=O)c4ccco4)CC3)c(C#N)cc2c1	Sm TGR inh 2µM (no result: Vaccinia Venus, Vaccinia mCherry)

Assay outcomes from PubChem.
